Bioassay records (PubChem BioAssay)
Exocytosis inh: blocks lytic granule exocytosis. TALL-104 LAMP-1 surface exposure, flow cytometry; cells stimulated with thapsigargin and PMA. inhibition, % at 10 µM. 0.66% of 360,000 active. AID 651702;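 active = inhibition above about 55%, limit read from the data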
GASC-1 inh: inhibitors of human GASC-1 (JMJD2C) demethylase | GST-JMJD2C(1-420) H3K9me3 demethylation, DELFIA europium | inhibition, % at 2.35 µM | 0.069% of 330,000 active | AID 2099;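 active = more than half of a compound's replicate wells show inhibition beyond 50%, single wells judged on their own value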;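 note: signal counts dimethyl H3K9 product captured on neutravidin plate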
Target sequence (Q9H3R0 1-420 limits assumed): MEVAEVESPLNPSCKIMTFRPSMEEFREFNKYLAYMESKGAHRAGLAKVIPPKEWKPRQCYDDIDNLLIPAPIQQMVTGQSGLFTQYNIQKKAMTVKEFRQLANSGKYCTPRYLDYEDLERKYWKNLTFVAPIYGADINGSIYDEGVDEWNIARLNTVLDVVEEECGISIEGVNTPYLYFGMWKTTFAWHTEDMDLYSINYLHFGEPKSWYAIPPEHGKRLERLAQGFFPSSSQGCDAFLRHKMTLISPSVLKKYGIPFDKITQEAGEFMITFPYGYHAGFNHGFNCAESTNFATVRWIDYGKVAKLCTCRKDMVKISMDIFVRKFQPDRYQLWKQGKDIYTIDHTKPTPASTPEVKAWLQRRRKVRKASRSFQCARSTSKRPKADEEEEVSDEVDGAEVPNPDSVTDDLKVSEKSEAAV
ALR H2O2 inh: blocks human ALR sulfhydryl oxidase activity; 3.8% of 290,000 active; purified ALR, DTT oxidation, H2O2 HRP-luminol luminescence; inhibition, % (concentration not given with the values); P55789;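 active = mean replicate inhibition above about 79%, with every replicate also reaching it, limit read from the data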
SMARCA2 act: SMARCA2 function activation, primary screen; 1% of 370,000 active; activation, % at 9.1 µM; AID 652017; MG213 cells, MMTV-luciferase reporter, dexamethasone, overnight; in the data active = activation above about 7.8%
beta cell repl: inducers of beta-cell replication in MIN6 cells; MIN6 cells proliferation, ATPlite luminescence, 48 h; cells starved in 0.2% serum; 100% = growth in 10% serum; proliferation, % at 10 µM; 0.29% of 330,000 active;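 active = compounds whose signal lies at least 3.5 SD above the mean of all wells on their plate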
M18AAP inhibitor: PfM18AAP enzyme inhibition. recombinant PfM18AAP, H-Glu-NHMec fluorogenic cleavage. AID 1822. inhibition, % at 7.35 µM. 1.2% of 290,000 active;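 active = inhibition above the campaign mean inhibition over all tested compounds plus 3 SD, cut at about 28% in these data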
SMARCA2 act conf: confirmation of SMARCA2 (BRM) function activators; shares compounds with SMARCA2 act; MG213 cells, MMTV-luciferase with dexamethasone, luminescence, overnight; MG213 cells expressing E1A, Rb sequestered; DMSO wells 0%, reference activator 100%; activation, % at 9.1 µM; 30% of 3,500 active; AID 652260;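 active = activation above its plate's cutoff, the mean activation of tested wells plus 3 SD, cut at about 7.9% in these data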
GAL4-VP16 Luc: GAL4-VP16 reporter activation counter-screen; HEK293 GAL4-VP16 pG5luc reporter, luciferase luminescence; scaled: DMSO wells 0%, SAHA wells 100%; 41% of 3,500 active; activation, % at 9.1 µM; AID 686939; shares compounds with SMARCA2 act;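 active = activation above the solvent-only control well mean plus 3 SD, averaged across control plates, cut at about 5.2% in these data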
Of the large screens only hits and unclear results are named; the others gave an inactive call (follow-up assays come after a bar, where shown). The list is not random: actives were taken first. Their share in the collection is about 5.4%.

COc1ccc(CN2Cc3cc(-c4ccc(OC)cc4)ccc3-n3nncc3C2)cc1	SMARCA2 act 8.0 (no result: GASC-1 inh, ALR H2O2 inh, beta cell repl, M18AAP inhibitor) | SMARCA2 act conf inactive | GAL4-VP16 Luc inactive
O=C1NCN(c2ccccc2)C12CCN(C(CCc1ccccc1)c1nnnn1C1CCCC1)CC2 (stereo not given)	none (no result: GASC-1 inh, ALR H2O2 inh, beta cell repl, M18AAP inhibitor)
O=C1CC2OCC=C3CN4CCC56c7ccccc7N1C5C2C3CC46O (stereo not given)	none (no result: GASC-1 inh, ALR H2O2 inh, beta cell repl, M18AAP inhibitor)
C/C=C1\NC(=O)[C@H](C)NC(=O)[C@@H](NC(=O)[C@H](Cc2ccc(O)cc2)NC(=O)[C@@H](NC(=O)/C(C)=C/C)C(C)C)[C@@H](C)OC(=O)[C@H](CCCc2ccc(O)cc2)NC(=O)[C@@H](CCC(=O)O)NC1=O	none (no result: GASC-1 inh, ALR H2O2 inh, beta cell repl, M18AAP inhibitor)
COc1ccc(-n2c(-c3ccc(C)cc3)nc3ccccc3c2=O)cc1	none
CC(C)(C)n1nnnc1C(c1cccs1)N1CCC2(CC1)C(=O)NCN2c1ccccc1 (stereo not given)	none (no result: GASC-1 inh, ALR H2O2 inh, beta cell repl, M18AAP inhibitor)
CN(C)C(=O)Oc1cccc(-c2cn3cc(Cl)ccc3n2)c1	SMARCA2 act 26 | SMARCA2 act conf 18 | GAL4-VP16 Luc 6.3
OC12ONC(c3ccccn3)C1N1CCC2CC1 (stereo not given)	SMARCA2 act 10.0 | SMARCA2 act conf inactive | GAL4-VP16 Luc inactive
COc1ccc(-n2nnnc2C(c2ccccc2OC(F)(F)F)N2CCC3(CC2)C(=O)NCN3c2ccccc2)cc1 (stereo not given)	none (no result: GASC-1 inh, ALR H2O2 inh, beta cell repl, M18AAP inhibitor)
COc1cc2nc(CN3CC=C(c4ccccc4)CC3)[nH]c(=O)c2cc1OC	SMARCA2 act 14 (no result: M18AAP inhibitor) | SMARCA2 act conf inactive | GAL4-VP16 Luc inactive
CCOC(=O)c1c(C)[nH]c(C(=O)C(C)N2CCCC2)c1C (stereo not given)	SMARCA2 act 8.4 | SMARCA2 act conf inactive | GAL4-VP16 Luc inactive
CCC(c1nnnn1Cc1ccccc1)N1CCC2(CC1)C(=O)NCN2c1ccccc1 (stereo not given)	none (no result: GASC-1 inh, ALR H2O2 inh, beta cell repl, M18AAP inhibitor)
COc1cc(C)c(CN2CC=C(c3ccc(F)cc3)CC2)cc1C	none
COc1ccc(-c2nc3ccccc3c(=O)o2)cc1	SMARCA2 act 9.8 (no result: ALR H2O2 inh) | SMARCA2 act conf 8.7 | GAL4-VP16 Luc 7.4
